Laboratory results reported in the antibiotic and cytotoxicity screens of Wong et al. (2023).
The whole screen tested about 39,000 compounds, of which about 500 (1.3%) were called active. The sample holds actives, similar compounds and a random draw of the others, so the mix is not that of the screen.

Tested on: S. aureus RN4220
Experiment: growth inhibition call (relative growth <= 0.2)
Conditions: 50 µM

SMILES | growth inhibition call
Cc1noc(C)c1S(=O)(=O)Nc1ccc2c(c1)C(=O)N([C@H](C)CO)C[C@@H](C)[C@H](CN(C)Cc1ccc3c(c1)OCO3)O2 | inactive
COc1ccccc1CNC(=O)C[C@H]1CC[C@@H]2[C@H](COC[C@@H](O)CN2C(=O)Nc2ccc(Cl)cc2)O1 | active
CNc1ncnc2c1ncn2[C@@H]1O[C@H](CO)[C@@H](O)[C@H]1O | inactive
C[C@@H]1CN([C@H](C)CO)C(=O)Cc2cc(NS(=O)(=O)c3ccccc3)ccc2O[C@H]1CN(C)CC1CC1 | inactive
C[N+](C)(CCOc1ccccc1)Cc1ccccc1.O=C([O-])c1cc2ccccc2cc1O | inactive
C[C@H]1CN([C@@H](C)CO)C(=O)Cc2cc(NS(=O)(=O)c3cn(C)cn3)ccc2O[C@@H]1CN(C)Cc1ccncc1 | inactive
Cc1ccc(S(=O)(=O)Nc2ccc3c(c2)C(=O)N(C)[C@H]2CC[C@@H](CC(=O)NCCc4ccncc4)O[C@H]2CO3)cc1 | inactive
Cn1cnc(CCNC(=O)C[C@H]2CC[C@H]3[C@@H](COC[C@@H](O)CN3C(=O)Nc3ccc(C(F)(F)F)cc3)O2)c1 | active
C[C@H](CO)N1C[C@H](C)[C@@H](CN(C)C(=O)Nc2ccc3c(c2)OCCO3)OCc2cn(nn2)CCCC1=O | inactive
C[C@@H]1CN([C@@H](C)CO)C(=O)c2cc(NC(=O)Nc3ccc(F)cc3)ccc2O[C@@H](C)CCCCO[C@@H]1CN(C)Cc1ccccc1 | inactive
CN[C@H]1CN(c2ccc3c(=O)c(C(=O)O)cn(-c4nccs4)c3n2)C[C@@H]1OC | inactive
C[C@H]1CN([C@@H](C)CO)C(=O)c2cccc(NS(C)(=O)=O)c2O[C@H]1CN(C)C(=O)Nc1ccc(C(F)(F)F)cc1 | inactive
COc1ccc(NC(=O)N(C)C[C@H]2OCCCC[C@H](C)Oc3ccc(NC(=O)NC4CCCCC4)cc3C(=O)N([C@@H](C)CO)C[C@H]2C)cc1 | inactive
C[C@H](CO)N1C[C@H](C)[C@@H](CN(C)C(=O)Nc2ccc(C(F)(F)F)cc2)OCCCC[C@H](C)Oc2ccc(NS(=O)(=O)c3cn(C)cn3)cc2C1=O | active
COc1cccc(NC(=O)N2C[C@H](O)COC[C@@H]3O[C@H](CC(=O)NCCCN4CCOCC4)CC[C@H]32)c1 | inactive
Cc1ccc(C)c(Cc2cc(Cl)ccc2Cl)c1 | inactive
CC(N)O.Cc1cc(CC(C)CC(C)(C)C)n(O)c(=O)c1 (stereo unspecified) | active
CCCCCCCCCC(=O)N[C@H]1[C@H](Oc2c3cc4cc2Oc2ccc(cc2Cl)[C@@H](O[C@@H]2O[C@H](CO)[C@@H](O)[C@H](O)[C@H]2NC(C)=O)[C@@H]2NC(=O)[C@H](NC(=O)[C@@H]4NC(=O)[C@H]4NC(=O)[C@@H](Cc5ccc(c(Cl)c5)O3)NC(=O)[C@@H](N)c3ccc(O)c(c3)Oc3cc(O)cc4c3)c3ccc(O)c(c3)-c3c(O[C@H]4O[C@H](CO)[C@@H](O)[C@H](O)[C@@H]4O)cc(O)cc3[C@H](C(=O)O)NC2=O)O[C@H](CO)[C@@H](O)[C@@H]1O | active
Cc1noc(C)c1S(=O)(=O)Nc1ccc2c(c1)C(=O)N([C@H](C)CO)C[C@H](C)[C@H](CN(C)S(=O)(=O)c1ccc(F)cc1)O2 | inactive
OC[C@H]1O[C@@H]2O[C@H]3[C@H](O)[C@@H](O)[C@@H](O[C@H]4[C@H](O)[C@@H](O)[C@@H](O[C@H]5[C@H](O)[C@@H](O)[C@@H](O[C@H]6[C@H](O)[C@@H](O)[C@@H](O[C@H]7[C@H](O)[C@@H](O)[C@@H](O[C@H]1[C@H](O)[C@H]2O)O[C@@H]7CO)O[C@@H]6CO)O[C@@H]5CO)O[C@@H]4CO)O[C@@H]3CO | inactive
COC(=O)N/N=C/c1c[n+]([O-])c2ccccc2[n+]1[O-] | inactive
C[C@H]1CN([C@@H](C)CO)C(=O)c2cc(NC(=O)Nc3ccc(C(F)(F)F)cc3)ccc2O[C@@H]1CN(C)CC1CCCCC1 | inactive

SMILES | growth inhibition call
C[C@H](CO)N1C[C@H](C)[C@H](CN(C)C(=O)CCC(F)(F)F)OCCCC[C@H](C)Oc2ccc(NC(=O)Nc3ccccc3)cc2C1=O | inactive
CCC(=O)N[C@H]1C=C[C@@H](CC(=O)OC)O[C@H]1CO | inactive
C[C@@H]1CN([C@H](C)CO)C(=O)CCCn2nncc2CO[C@H]1CN(C)C(=O)Nc1ccc(C(C)(C)C)cc1 | inactive
O=C(C[C@H]1CC=CCCC(=O)OCCNC1=O)NCCO | inactive
Cc1noc(C)c1NC(=O)Nc1ccc2c(c1)C(=O)N([C@@H](C)CO)C[C@@H](C)[C@H](CN(C)C(=O)Nc1ccc(F)cc1)OCCCC[C@@H](C)O2 | inactive
CCC(=O)O[C@H]1[C@H](O[C@@H]2[C@@H](C)[C@H](O[C@H]3C[C@@](C)(OC)[C@@H](O)[C@H](C)O3)[C@@H](C)C(=O)O[C@H](CC)[C@@](C)(O)[C@H](O)[C@@H](C)C(=O)[C@H](C)C[C@@]2(C)O)O[C@H](C)C[C@@H]1N(C)C | inactive
C=CCNC(=O)[C@@H]1[C@H]2C(=O)O[C@H](c3ccccc3)[C@H](c3ccccc3)N2[C@H](c2ccc(O)cc2)[C@@]12C(=O)Nc1ccc(C#CC3=CCCCC3)cc12 | inactive
OCCOCc1nnn2c1CN(c1ncccn1)CCC2 | inactive
Cc1c2oc3c(C)ccc(C(=O)N[C@@H]4C(=O)N[C@@H](C(C)C)C(=O)N5CCC[C@H]5C(=O)N(C)CC(=O)N(C)[C@@H](C(C)C)C(=O)O[C@@H]4C)c3nc-2c(C(=O)N[C@@H]2C(=O)N[C@@H](C(C)C)C(=O)N3CCC[C@H]3C(=O)N(C)CC(=O)N(C)[C@@H](C(C)C)C(=O)O[C@@H]2C)c(N)c1=O | active
Oc1c(Cl)cc(Cl)cc1Sc1cc(Cl)cc(Cl)c1O | inactive
NC[C@H]1O[C@H](O[C@H]2[C@H](O)[C@@H](O[C@H]3O[C@H](CO)[C@@H](O)[C@H](N)[C@H]3O)[C@H](N)C[C@@H]2N)[C@H](N)C[C@@H]1O | active
CON=C(C(=O)NC1C(=O)N2C(C(=O)OC(C)OC(C)=O)=C(COC(N)=O)CSC12)c1ccco1 (stereo unspecified) | inactive
CCCCc1oc2ccc(NS(C)(=O)=O)cc2c1C(=O)c1ccc(OCCCN(CCCC)CCCC)cc1.Cl | inactive
O=C(N[C@@H](c1ccc(-c2ccccc2)cc1)c1cnccn1)C1CCN(CCCOc2ccccc2)CC1 | inactive
C[C@@H]1CCCCO[C@H](CN(C)C(=O)Nc2ccc(C(F)(F)F)cc2)[C@H](C)CN([C@@H](C)CO)C(=O)c2cc(NC(=O)Nc3ccc(C(F)(F)F)cc3)ccc2O1 | inactive
C[C@@H]1CCCCO[C@H](CN(C)CC2CC2)[C@H](C)CN([C@H](C)CO)C(=O)c2cc(NC(=O)Nc3ccc(C(F)(F)F)cc3)ccc2O1 | active
Cc1noc(C)c1NC(=O)N(C)C[C@@H]1Oc2cc(Br)ccc2S(=O)(=O)N([C@@H](C)CO)C[C@H]1C | inactive
C[C@@H]1CN([C@H](C)CO)C(=O)c2cc(NC(=O)CCCN(C)C)ccc2O[C@H]1CN(C)C(=O)Nc1ccccc1 | inactive
O=C(C[C@@H]1CC[C@@H]2[C@H](COC[C@H](O)CN2C(=O)Nc2ccc(C(F)(F)F)cc2)O1)NCCc1ccncc1 | inactive
Cc1noc(C)c1NC(=O)N(C)C[C@H]1OCCCC[C@@H](C)Oc2ccc(NS(=O)(=O)c3ccc(F)cc3)cc2C(=O)N([C@H](C)CO)C[C@@H]1C | inactive
CN[C@@H]1[C@@H](O[C@@]2(C)O[C@H](CO)[C@@H](N)[C@H](O)[C@H]2O)O[C@H]2C[C@@H](N)[C@@H](O[C@H]3[C@H](O)[C@@H](O)[C@H](N)C[C@@H]3N)O[C@@H]2[C@@H]1O | inactive
C[C@@H]1CN([C@@H](C)CO)C(=O)CCCn2nncc2CO[C@H]1CN(C)C(=O)Nc1ccc(C(F)(F)F)cc1 | inactive

SMILES | growth inhibition call
C[C@@H]1CCCCO[C@@H](CN(C)Cc2ccc(C(=O)O)cc2)[C@@H](C)CN([C@H](C)CO)C(=O)c2cc(NC(=O)Nc3ccc(F)cc3)ccc2O1 | inactive
O=C(NCCN1CCOCC1)C(=O)NC[C@H]1OCCN1S(=O)(=O)c1ccc(F)cc1 | inactive
C[C@H](CO)N1C[C@H](C)[C@@H](CN(C)C(=O)c2ccccc2)OCCCC[C@H](C)Oc2ccc(NC(=O)Nc3ccc4c(c3)OCO4)cc2C1=O | inactive
CC(/C=C/C(=O)NO)=C\c1ccccc1OCc1cn(-c2cccc(N(S(=O)(=O)c3ccc(C)cc3)S(=O)(=O)c3ccc(C)cc3)c2)nn1 | inactive
C[C@@H]1CN([C@H](C)CO)C(=O)c2cc(NS(=O)(=O)c3ccccc3)ccc2O[C@@H](C)CCCCO[C@H]1CN(C)C(=O)NC1CCCCC1 | inactive
COc1ccc(S(=O)(=O)N2C[C@H](O)COC[C@H]3O[C@H](CC(=O)NCCN4CCCCC4)CC[C@@H]32)cc1 | inactive
COC1=C2C[C@@H](C)C[C@H](OC)[C@H](O)[C@@H](C)/C=C(\C)[C@H](OC(N)=O)[C@@H](OC)/C=C\C=C(/C)C(=O)NC(=CC1=O)C2=O | inactive
CC[C@H]1OC(=O)[C@H](C)[C@@H](O[C@H]2C[C@@](C)(OC)[C@@H](O)[C@H](C)O2)[C@H](C)[C@@H](O[C@@H]2O[C@H](C)C[C@H](N(C)C)[C@H]2O)[C@](C)(O)C[C@@H](C)[C@@H]2N[C@@H](COCCOC)O[C@H]([C@H]2C)[C@]1(C)O | active
Cc1cccnc1[C@@H](NC(=O)C1CCN(Cc2ccc(Cl)c(Cl)c2)CC1)c1ccc(Cl)cc1 | inactive
CN1CCN(CC#N)C(=O)C12CCN([C@H]1CCOC1)CC2 | inactive
CO[C@@H]1CN(C)C(=O)c2ccc(NC(=O)C3CC3)cc2OC[C@@H](C)N(C(=O)Nc2ccc(C(F)(F)F)cc2)C[C@H]1C | inactive
COc1ccc2c(c1)n(CCN)c(=O)n2C(=O)[C@@H]1C[C@H](C)CC[C@H]1C(C)C | active
C[C@H]1CCCCO[C@@H](CN(C)S(=O)(=O)c2ccccc2)[C@@H](C)CN([C@@H](C)CO)C(=O)c2cc(NC(=O)c3ccccc3)ccc2O1 | inactive
C[C@@H]1CCCCO[C@@H](CN(C)C(=O)C2CCCCC2)[C@@H](C)CN([C@@H](C)CO)C(=O)c2cc(NC(=O)Nc3ccc(C(F)(F)F)cc3)ccc2O1 | inactive
O=c1[nH]c(=O)n([C@H]2C[C@H](O)[C@@H](CO)O2)cc1F | active
CC(C)CC#Cc1ccc2c(c1)O[C@@H](CN(C)C(=O)c1ccccn1)[C@H](C)CN([C@@H](C)CO)S2(=O)=O | inactive
C[C@@H]1CCCCO[C@@H](CN(C)C(=O)CCCN(C)C)[C@H](C)CN([C@@H](C)CO)C(=O)c2cc(NC(=O)Nc3ccc(F)cc3)ccc2O1 | inactive
C[C@@H]1CCCCO[C@@H](CN(C)Cc2ccc(C(=O)Nc3ccccc3N)cc2)[C@@H](C)CN([C@H](C)CO)C(=O)c2cc(NC(=O)C3CCCCC3)ccc2O1 | inactive
C[C@@H]1CN([C@H](C)CO)C(=O)c2cc(NC(=O)Nc3ccc4c(c3)OCO4)ccc2O[C@@H](C)CCCCO[C@@H]1CN(C)C(=O)c1ccccc1 | inactive
CC(C)NC(=O)[C@@H](C)n1ncn2cccc2c1=O | inactive
CC(=O)CC(c1ccccc1)c1c(O)c2ccccc2oc1=O (stereo unspecified) | inactive
OCc1ncc[nH]1 | inactive
